Screen size: about 13,000 compounds; about 3,200 (25%) showed an effect of 50% or more. The list shows a part of the results.
system: P. falciparum stage V gametocytes; parameters: BacTiter-Glo ATP luminescence viability of purified stage V gametocytes in 384-well plates, per cent inhibition versus DMSO; settings: 48 h, 5 µM; inhibitor

Row | Structure (SMILES) | % Inhibition
1 | CC(C)(C)c1ccc(Cc2cccc3nc(N)nc(N)c23)cc1 [TCMDC-137821] | -51.22%
2 | COc1ccc2nccc([C@@H](O)CN3CCC(NCCOc4ccc(F)cc4[N+](=O)[O-])CC3)c2c1 [TCMDC-140659] | -1.987%
3 | Fc1cc(CN2CCCC2)ccc1OCCCN1CCN(c2cccc(Cl)c2Cl)CC1 [TCMDC-137001] | 7.626%
4 | CN(CCCCCN1CCC(NC(=O)Nc2ccc(C(F)(F)F)cc2)C1)C(=O)/C=C/c1ccc(Cl)c(Cl)c1 (stereo not drawn) [TCMDC-139531] | 79.06%
5 | O=C(/C=C/c1ccc(Cl)c(Cl)c1)NCCCCCN1CCC(NC(=O)Nc2cccc(C(F)(F)F)c2)CC1 [TCMDC-135724] | -61.55%
6 | O=C(Nc1ccc2c(c1)CCN2C1CCN(Cc2ccc(O)cc2)C1)c1ccco1 (stereo not drawn) [TCMDC-135066] | -16.31%
7 | Cc1nc(N)nc(N)c1CCCOc1cccc(Cl)c1 [TCMDC-138067] | -4.32%
8 | O=C(/C=C/c1ccc(Cl)c(Cl)c1)N1CCC(CCN2CCC(c3c[nH]c4ccncc34)CC2)CC1 [TCMDC-140075] | 91.37%
9 | CCCCNC(=O)C(C)NC(=O)c1ccc(O)c(-c2ccc(Cl)c(Cl)c2)c1 (centres unmarked) [TCMDC-140838] | 12%
10 | CCOc1cc(CC)ccc1C1CCN(CCN2CCC(CNC(=O)c3ccc(-c4ccc(C#N)cc4)cc3)CC2)CC1 [TCMDC-138847] | 107.7%
11 | O=C(NCCc1cccc(Cl)c1Cl)c1cnc(N2CCN(c3ccncc3)CC2)c(Cl)c1 [TCMDC-134597] | -18.32%
12 | Cc1cc2[nH]c(-c3ccc(C(=O)NCCCN4CCN(c5cccc(Cl)c5)CC4)cc3)nc2cc1Cl [TCMDC-140027] | -17.26%
13 | Cc1ccc(O)c(Nc2c3c(c(C#N)c4nc5ccccc5n24)CCC3)c1 [TCMDC-124227] | 16.2%
14 | CO/C(=C\C=C\c1cc2cc(Cl)c(Cl)cc2[nH]1)C(=O)NC1CC(C)N(C)C(C)C1 (centres unmarked) [TCMDC-139085] | -67.29%
15 | Cc1cc(N)c2cc(NC(=O)c3cc4ccccc4s3)ccc2n1 [TCMDC-139336] | 120.6%
16 | N#Cc1ccccc1Sc1ccccc1C(=O)Nc1ccc2ccccc2n1 [TCMDC-125464] | 33.3%
17 | CC(C)NCc1cccc(-c2cccc(-c3nc4ccccc4[nH]3)c2)c1 [TCMDC-132748] | 37.6%
18 | CCOC(=O)NCC(=O)Nc1cccc(-c2cccc(-c3nc4ccc(C(F)(F)F)cc4[nH]3)c2)c1 [TCMDC-137047] | -10.81%
19 | COc1cccc(NC(=O)[C@H](C)n2c(=O)[nH]c3ccccc3c2=O)c1 [TCMDC-124998] | 68.49%
20 | CCCCCC(C)C(C)c1cc(O)c2c(c1)OC(C)(C)CC2=Cc1ccncc1 (centres unmarked) [TCMDC-131746] | -25.77%
21 | COc1ccc(CC2(CO)CCN(Cc3ccc(O)c(Cl)c3)CC2)cc1 [TCMDC-124684] | -47.93%
22 | COCCNCc1ncsc1-c1ccc2c(Nc3cc(O)c(Cl)cc3F)ccnc2c1 [TCMDC-138441] | 3.438%
23 | CC(C)CCN1CCCN(Cc2cccc(C(=O)Nc3ccc(C(C)(C)C)cc3)c2)CC1 [TCMDC-136605] | -26.48%

Row | Structure (SMILES) | % Inhibition
24 | O=C(c1ccco1)N1CCN(c2nc(-c3ccc(Cl)cc3)nc3ccccc23)CC1 [TCMDC-124753] | 14.1%
25 | CC(Oc1ccc(Cl)cc1Cl)c1nc(-c2ccc(NC(=O)c3ccco3)cc2)no1 (centres unmarked) [TCMDC-124355] | -1.611%
26 | C=CCOc1ccc(CNC2CCN(Cc3ccccc3)CC2)cc1Br [TCMDC-125268] | 13.93%
27 | O=C(NCC1COc2ccccc2O1)c1cnc2c(c1)nc(-c1cnc(-c3ccccc3)[nH]1)n2CCSCc1c(F)cccc1Cl (centres unmarked) [TCMDC-139692] | 12.96%
28 | CCOc1cc(C(=O)Nc2ccc(-c3nc4ccccc4[nH]3)cc2)cc(OCC)c1OCC [TCMDC-125676] | -48.5%
29 | CC(=O)c1c(CC(=O)O)c2ccccc2n1O [TCMDC-131414] | 58.24%
30 | CS(=O)(=O)Nc1ccc2[nH]cc(C3CCN(CC4CCN(C(=O)/C=C/c5ccc(Cl)c(Cl)c5)CC4)CC3)c2c1 [TCMDC-139813] | 20.88%
31 | O=C(Nc1cc(Cl)cc(Cl)c1)N[C@H]1CCN(CCCCCNC(=O)C2CC2c2ccc(Cl)c(Cl)c2)C1 (stereo partly drawn) [TCMDC-136273] | 86.02%
32 | NS(=O)(=O)c1cccc(Nc2nc(N[C@@H]3CCNC3)nc3cc[nH]c(=O)c23)c1 [TCMDC-135057] | -11.44%
33 | CCNc1cc(C(=O)N[C@@H](Cc2ccccc2)[C@H](O)CNC(C)Cc2cccc(Cl)c2)cc(N2CCCCS2(=O)=O)c1 (some centres unmarked) [TCMDC-135412] | 76.43%
34 | CN1CCN(CCCN(Cc2csc(-c3ccc(CNCc4ccccc4)cc3)n2)C(=O)c2cc(F)cc(F)c2)CC1 [TCMDC-141812] | 50.04%
35 | Clc1ccc(CNc2ccnc(NCc3cccnc3N3CCCC3)n2)c(Cl)c1 [TCMDC-135112] | 11.98%
36 | Cl.NC(=O)c1cnc2cc(-c3ccoc3)ccc2c1Nc1ccc(NC(=O)Nc2ccccc2Cl)cc1 [TCMDC-135442] | 70.72%
37 | Brc1cc(Br)c2c(c1)C(NCCCNc1nc3ncccc3[nH]1)CCN2 (stereo not drawn) [TCMDC-140066] | -91.96%
38 | CCNC(=O)Nc1ccc(-c2cnc(N)c(-c3nc4ccc(OC)cc4[nH]3)c2)cc1 [TCMDC-135321] | -14.13%
39 | O=C(Nc1ccc(OC2CCN(Cc3ccccc3)C2)c(Cl)c1)c1ccsc1 (centres unmarked) [TCMDC-133969] | -1.877%
40 | Cc1ccc2[nH]c(-c3ccccc3N)cc2c1 [TCMDC-131289] | -61.86%
41 | COc1ccc(CCN(C)CCCN2CCC(NC(=O)c3cccc4c(=O)c5ccccc5sc34)CC2)cc1OC [TCMDC-131966] | 103.2%
42 | COc1ccc2nccc([C@@H](O)CN3CCC(NCC4COc5ccccc5O4)CC3)c2c1 (stereo partly drawn) [TCMDC-140733] | 86.29%
43 | Clc1ccc(-c2cc(-c3csc(NCCN4CCCCC4)n3)on2)cc1 [TCMDC-140321] | -2.378%
44 | Cc1cc(-c2cccc3c(NC(=O)N4CCc5cc6nccc(N7CCN8CCC[C@H]8C7)c6cc54)cccc23)cc(C)n1 [TCMDC-139794] | -14.58%
45 | NC(N)=NC(=O)Nc1cc(Cl)c(Cl)c(C(F)(F)F)c1 [TCMDC-137511] | -11.78%
46 | CC(=O)OCCN1C(=O)c2ccc3c4c(ccc(c24)C1=O)C(=O)N(CCOC(C)=O)C3=O [TCMDC-123488] | 10.44%

Row | Structure (SMILES) | % Inhibition
47 | Cc1cccc2[nH]c(-c3ccc(-c4ccc(NC(=O)Nc5ccsc5)cc4)cc3)nc12 [TCMDC-133215] | -35.23%
48 | Cc1cc(NC(=O)NCCN2CCC(NC(=O)c3ccc(Cl)cc3)CC2)c2ccccc2n1 [TCMDC-136171] | -56.82%
49 | O=C(Nc1ccccc1Cc1ccccc1)c1ccccc1[N+](=O)[O-] [TCMDC-124438] | 42.41%
50 | CC1(C)N=C(N)N=C(N)N1OCCCc1cccc(C(F)(F)F)c1 [TCMDC-131651] | -2.569%
51 | CC(C)CNCc1ccc(-c2ccccc2CN(C(=O)NCCc2ccccc2)C2CCN(Cc3ccccc3)CC2)cc1 [TCMDC-140609] | 78.77%
52 | Cc1cc(=O)c(-c2ccc(Oc3ccc(C(F)(F)F)cc3)cc2)c(C)n1O [TCMDC-138136] | 12.43%
53 | Cl.c1ccc(CN2CCN(CCNc3c4ccccc4nc4ccccc34)CC2)cc1 [TCMDC-137571] | 58.89%
54 | c1ccc(CN2CCN(c3cc(-c4cncc(-c5ccccc5)c4)nc(-c4ccccc4)n3)CC2)cc1 [TCMDC-125589] | -13.47%
55 | CS(=O)(=O)c1ccc(-c2cnc(N)c(-c3ccc(O)cc3)c2)cc1 [TCMDC-133348] | 24.96%
56 | Cc1cc(-c2cccc(CNC3CCN(C)CC3)c2)ccc1S(=O)(=O)NCc1ccccc1 [TCMDC-132379] | 41.73%
57 | CCNc1cc(C)nc(Nc2ccc(NC(=O)c3ccco3)cc2)n1 [TCMDC-124982] | -6.858%
58 | CC(C)n1ncc2c(C(=O)N3CCCC4CCCCC43)cc(C3CC3)nc21 (stereo not drawn) [TCMDC-125305] | -1.205%
59 | Cn1ccnc1CCC(=O)Nc1ccc(Cl)cc1C(=O)Nc1ccc(Cl)cc1 [TCMDC-136703] | 12.32%
60 | O=C(NCc1ccccc1)Nc1cccc(-c2cccc(-c3nc4ccc(C(F)(F)F)cc4[nH]3)c2)c1 [TCMDC-133161] | -23.46%
61 | N=C(N)c1ccc(C(=O)Nc2cccc(C(=N)N)c2)cc1 [TCMDC-137804] | 7.039%
62 | COc1ccccc1C1CCN(Cc2csc(NC(=O)c3ccc(-c4ccc(C(F)(F)F)cc4)cc3)n2)CC1 [TCMDC-138781] | -44.16%
63 | CC(C)(C)Nc1cc(C2CC2)nc(-c2ccccn2)n1 [TCMDC-124453] | 105.8%
64 | O=C(C=Cc1cn(-c2ccccc2)nc1-c1ccccc1)N1CCN(c2ccncc2)CC1 [TCMDC-125256] | 13.7%
65 | O=C(Nc1ccc(F)cc1F)NC1CCN(CCCCCNC(=O)C2CC2c2ccc(Cl)c(Cl)c2)CC1 (stereo not drawn) [TCMDC-136253] | -52.54%
66 | O=c1c2c([nH]c3cc(Cl)ccc13)CCCC2 [TCMDC-123504] | 42.94%
67 | O=C(/C=C/c1ccc(Cl)c(Cl)c1)N1CCC(CN2CCC(Cc3cc4ccccc4[nH]3)CC2)CC1 [TCMDC-140231] | 13.2%
68 | COc1ccc(-c2ccc(NC(=O)c3cccc(C#N)c3)cc2)cc1CN1CCCN(C)CC1 [TCMDC-132531] | 38.42%

Source: publication PMC4552634, “A New Set of Chemical Starting Points with Plasmodium falciparum Transmission-Blocking Potential for Antimalarial Drug Discovery” (PLoS ONE, 2015)
